PostGolgi yeast: growth inhibition of a yeast mutant, post-Golgi transport screen; AID 739; post-Golgi transport phenotypic cell assay; 98,000 tested, 0.9% active; inhibition, % at 10 µM;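 also: yeast cells grown in 1536-well plates; yeast grown about 18 h at 30C before absorbance read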
CYP2C19 inhib: blocks human cytochrome P450 2C19 | AID 778 | 96,000 tested, 21% active | inhibition, % at 5 µM | CYP2C19 Supersomes, luciferin-H EGE luminescence, 30 min | P33261;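 active = CYP2C19 inhibition above a set limit at 5 µM in the primary screen, cut at about 50% in these data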;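 also: plate controls were negative control wells for no effect and 2.5 mM tranylcypromine positive control for full effect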
CYP2C19 act: increases human CYP2C19 enzyme activity; P33261; recombinant CYP2C19, luciferin-H EGE luminescence; hits give high values; 0 = fully inhibited enzyme, 1 = untreated enzyme; 96,000 tested, under 10 active; activation factor at 5 µM;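 active = activation factor of at least 2 at 5 µM in the primary screen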;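 also: 0 = wells with 2.5 mM tranylcypromine and 1 = vehicle-only wells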
PostGolgi ctrl: growth of the yeast control strain, post-Golgi counter-screen. efflux-deficient yeast background strain, growth absorbance A615, 16 h. inhibition, % at 10 µM. 98,000 tested, 5% active. AID 738
CYP2C9 activ: activators of human CYP2C9. P11712. recombinant CYP2C9, luciferin-H conversion, luminescence; hits give high values; factor 1 = untreated enzyme, 0 = blocked. activation factor at 5 µM. 96,000 tested, 1.4% active. AID 1024;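 active = activation factor of 2 or more for CYP2C9 at a 5 µM dose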;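 also: 0 = sulfaphenazole-blocked wells and 1 = vehicle-only wells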
Target sequence (P11712 whole entry, looked up): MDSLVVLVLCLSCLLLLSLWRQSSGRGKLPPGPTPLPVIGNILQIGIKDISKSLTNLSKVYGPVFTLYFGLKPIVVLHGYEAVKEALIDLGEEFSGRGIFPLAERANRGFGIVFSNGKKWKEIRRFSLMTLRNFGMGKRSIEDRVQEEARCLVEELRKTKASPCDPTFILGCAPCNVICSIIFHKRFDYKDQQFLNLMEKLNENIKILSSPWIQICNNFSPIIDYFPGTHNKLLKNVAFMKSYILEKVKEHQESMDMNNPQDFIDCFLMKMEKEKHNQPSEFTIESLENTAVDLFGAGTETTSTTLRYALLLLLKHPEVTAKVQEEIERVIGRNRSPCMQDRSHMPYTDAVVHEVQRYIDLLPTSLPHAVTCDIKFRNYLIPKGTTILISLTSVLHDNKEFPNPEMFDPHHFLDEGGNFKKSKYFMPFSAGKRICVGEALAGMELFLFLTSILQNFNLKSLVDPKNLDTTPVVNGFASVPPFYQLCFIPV
CYP2C9 inhib: blocks human cytochrome P450 2C9; 96,000 tested, 20% active; CYP2C9 Supersomes, luciferin-H conversion, luminescence; inhibition, % at 5 µM; AID 777;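 active = blocking of liver enzyme CYP2C9 beyond about 50% at 5 µM, limit read from the data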
* marks the source's active call; other numbers are inactive results; . = not tested or not shown. Most compounds without a hit are left out; they make up all but 32% or so of the library. Rule as the data show it, unless noted: active = inhibition above about 30%; inactive = the rest.

SMILES	PostGolgi yeast	CYP2C19 inhib	CYP2C19 act	PostGolgi ctrl	CYP2C9 activ	CYP2C9 inhib
CC(NC(=O)CSc1nc(=O)cc(N)n1CCc1ccccc1)c1ccccc1 (configuration not stated)	13.5	27.0	0.7	-1.5	0.8	17.0
CCOc1ccc(C(=O)N2CCN(c3ccccc3)CC2)cc1OCC	-2.2	38.6	0.6	4.5	0.6	40.6
CCOC(=O)c1ccccc1NC(=O)CCNC(=O)Cn1cnc2ccccc2c1=O	-9.2	-3.1	1	17.9	0.5	51.6*
COc1cccc(-n2c(CNC(=O)OC(C)(C)C)n[nH]c2=S)c1	-3.8	1.1	1	-1.2	1	2.7
COc1ccc(CCNC(=O)CSc2nnc(CNc3ccc(Cl)cc3)o2)cc1OC	-4.5	.	.	5.8	.	.
Cn1c(SCc2nc3ccccc3[nH]2)nnc1-c1ccccn1	-1.5	68.8*	0.3	3.5	0.9	8.1
COc1ccc(NC(=O)CN2CCOCC2)cc1	12.3	39.8	0.6	3.0	1	-3.3
CCc1c(C)[nH]c2nc3ccccc3n2c1=O	-1.9	24.3	0.8	12.3	0.5	48.3
CC(=O)N1CCc2c(sc(NC(=O)CN3C(=O)CCC3=O)c2C(N)=O)C1	6.6	.	.	-0.6	.	.
CC(=O)C1=C(O)C(=O)N(c2cccnc2)C1c1ccc(Cl)cc1 (configuration not stated)	4.0	1.0	1	4.7	0.8	24.2
COc1ccc(NC(=O)c2sc(SCc3ccccc3)nc2N)cc1	-10.1	0.3	1	1.3	0.9	12.3
CC1(C)Cc2c(C#N)c(NCCCO)nc(-c3ccccc3)c2CO1	-15.1	20.6	0.8	85.3*	0.4	60.9*
O=C(CN1CCC(O)(c2ccc3c(c2)OCO3)CC1)N1CCOCC1	-5.3	-4.0	1	1.8	1.7	-72.4
COC(=O)c1ccc(C(=O)OC)c(NC(=O)COC(=O)C2CCCCC2)c1	6.1	24.7	0.8	4.8	0.6	35.3
Cc1nc2ccccn2c1/C(O)=C1\C(=O)C(=O)N(CCN2CCOCC2)C1c1ccncc1 (configuration not stated)	-3.9	5.6	0.9	19.6	0.9	7.3
CCOc1ccc(C2Sc3ccccc3NC3=C2C(=O)OC3)cc1 (configuration not stated)	-1.1	68.2*	0.3	22.1	0.4	55.7*
CC1CCC(C(C)C)C(OCC(O)CN2CCN(Cc3ccccc3)CC2)C1 (configuration not stated)	103.5*	-5.0	1.1	30.1*	1.2	-18.5
O=S(=O)(Nc1ccc(S(=O)(=O)N2CCOCC2)cc1)c1ccccc1	-0.2	7.2	0.9	-0.6	0.5	46.0
CCN1C(=O)C(NC(C)=O)c2cc(Br)ccc21 (configuration not stated)	-19.8	-13.7	1.1	-1.4	1.2	-16.5
CC1(C)CC(=O)c2cc(C(=O)NCc3ccco3)c(=O)n(-c3ccccc3)c2C1	-4.6	9.0	0.9	1.1	1.1	-5.3
O=C(Nc1cccnc1)c1ccc(S(=O)(=O)N2CCCCCC2)cc1	-5.0	62.2*	0.4	19.1	0.3	73.0*
O=C(c1cccs1)N1CCN=C1SCc1ccccc1	6.8	32.5	0.7	7.2	0.8	18.1
Cc1ccnc(NC(=O)CCC(=O)N(CC(=O)NC2CCCCC2)c2ccc3c(c2)OCO3)c1	.	41.2	0.6	.	0.2	75.1*
CCOC(=O)c1[nH]c2cc(OC)c(OC)cc2c1NC(=O)CN1CCN(c2ccc(OC)cc2)C(C)C1 (configuration not stated)	12.1	9.1	0.9	16.1	1.1	-11.3
O=C1c2ccccc2C(=O)N1CCCSc1nc2ccccc2o1	-5.0	45.9	0.5	14.9	0.8	24.8
SMILES	PostGolgi yeast	CYP2C19 inhib	CYP2C19 act	PostGolgi ctrl	CYP2C9 activ	CYP2C9 inhib
COc1ccccc1CNC(=O)c1ccc(NS(=O)(=O)c2c(C)noc2C)cc1	8.9	11.7	0.9	-9.2	0.2	78.5*
Clc1ccc(-c2nnc(C34CC5CC(CC(C5)C3)C4)o2)cn1	-3.5	5.5	0.9	13.9	1	1.2
CCC(=O)NC(Nc1cccc(C)n1)(C(F)(F)F)C(F)(F)F	-5.6	-2.2	1	3.2	1	1.6
CCOC(=O)C1=C(C)C(c2ccc(OC)cc2)NC(=S)N1 (configuration not stated)	2.2	59.2*	0.4	3.4	0.2	82.3*
Cc1sc(NC(=O)c2ccc(OCC(C)C)cc2)c(C(N)=O)c1-c1ccc(Cl)cc1Cl	7.9	12.2	0.9	5.5	0.3	68.5*
O=C1C2C3c4ccccc4C(c4ccccc43)C2C(=O)N1CN1CCOCC1 (configuration not stated)	-2.3	17.4	0.8	3.5	1	0.1
CCc1nc(SCC(=O)N2CCC(Cc3ccccc3)CC2)c2c(=O)n(C)c(=O)n(C)c2n1	19.1	12.3	0.9	40.0*	0.9	9.6
O=C1c2ccccc2C(=O)C1c1ccc2ccccc2n1	-5.7	82.5*	0.2	12.9	0.3	73.6*
O=C(c1cccc(C(F)(F)F)c1)N1CCN(c2cc(=O)[nH]nc2-c2ccccc2)CC1	-10.3	-7.1	1.1	-2.8	0.9	11.0
Cn1c2ccccc2c2nn(-c3ccccc3)c(=O)cc21	3.2	71.1*	0.3	1.8	0.7	29.8
CCc1ccc(OCC(=O)Nc2cc(S(=O)(=O)CC)ccc2O)cc1	-6.6	3.3	1	25.6	0.2	78.7*
COc1ccc(CCNC(=O)c2c(-c3ccccc3Cl)noc2C)cc1	-7.8	79.8*	0.2	-4.1	0.3	67.6*
O=[N+]([O-])c1ccc(Sc2nc3ccccc3o2)c([N+](=O)[O-])c1	4.8	-0.8	1	91.2*	1	-0.4
CCOC(=O)CSc1nc2cc(C(=O)NCc3ccco3)ccc2c(=O)n1C1CCCCC1	-7.0	19.8	0.8	45.2*	0.5	51.1*
CC1CCCCN1S(=O)(=O)c1ccc(NC(=O)c2cccs2)cc1 (configuration not stated)	-11.7	56.3*	0.4	33.1*	0.3	74.4*
Cc1ccccc1C(=O)O/N=C/c1c(N2CCOCC2)n(C)c2ccccc12	53.7*	30.4	0.7	39.9*	0.1	88.3*
CN1CCN(S(=O)(=O)c2ccc(NC(=O)c3cccs3)cc2)CC1	1.1	-13.7	1.1	22.4	1.1	-8.0
NC1=NC(c2cccc(O)c2)n2c(nc3ccccc32)N1 (configuration not stated)	20.4	17.9	0.8	9.3	1	3.3
CCOC(=O)COn1c(-c2cccc(Cl)c2)nc2ccc([N+](=O)[O-])cc21	-3.2	-2.9	1	-2.0	1	2.9
S=C(c1ccc2c(c1)OCO2)N1CCCCC1	0.8	94.4*	0.1	3.7	0.6	38.3
CN(CC(=O)Nc1ccc2c(c1)OCCO2)S(=O)(=O)c1ccc(Br)s1	-1.1	67.7*	0.3	-10.0	0.4	64.5*
N#Cc1c(N)n(CCNC(=O)c2cccs2)c2nc3ccccc3nc12	3.3	87.4*	0.1	-2.2	0.8	16.3
Cc1ccc(-c2ccc(/C=N/N3C(=O)C4C5C=CC(CC5)C4C3=O)o2)c([N+](=O)[O-])c1 (configuration not stated)	-4.3	-0.8	1	16.1	0.3	70.1*
COc1ccc(NC(=S)NCCc2ccccc2)c(OC)c1	-4.6	89.5*	0.1	5.9	0.8	16.2
CCOc1ccc(NCc2nnc(SCc3ccccc3Cl)n2-c2ccccc2)cc1	6.5	46.2	0.5	9.2	0.6	37.5
